Bioassay records: PubChem BioAssay, several laboratories
The list is not random: actives were taken first. Their share in the collection is about 27%.
CYP2C19 inhib = blocks human cytochrome P450 2C19 | P33261 | CYP2C19 Supersomes, luciferin-H EGE luminescence, 30 min | inhibition, % at 5 µM | hit rate 21% among 96,000;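 active = CYP2C19 inhibition above a set limit at 5 µM in the primary screen, cut at about 50% in these data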
Cav3 T inh = human Cav3.2 channel inhibition, primary screen | Cav3.2-expressing cells, Fluo-4 calcium fluorescence FDSS; stronger effect = lower value | B-score at 10 µM | hit rate 4% among 100,000;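 active = single-dose well whose peak fluorescence ratio is a statistical outlier from its plate by either plate-standardised score or position-corrected B-score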
CYP2C9 act = CYP2C9 (human) activation. hit rate 1.4% among 96,000. activation factor at 5 µM. recombinant CYP2C9, luciferin-H conversion, luminescence; stronger effect = higher value; factor 1 = untreated enzyme, 0 = blocked. AID 1024. P11712;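 active = activation factor of 2 or more for CYP2C9 at a 5 µM dose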
Target sequence (P11712 whole entry, looked up): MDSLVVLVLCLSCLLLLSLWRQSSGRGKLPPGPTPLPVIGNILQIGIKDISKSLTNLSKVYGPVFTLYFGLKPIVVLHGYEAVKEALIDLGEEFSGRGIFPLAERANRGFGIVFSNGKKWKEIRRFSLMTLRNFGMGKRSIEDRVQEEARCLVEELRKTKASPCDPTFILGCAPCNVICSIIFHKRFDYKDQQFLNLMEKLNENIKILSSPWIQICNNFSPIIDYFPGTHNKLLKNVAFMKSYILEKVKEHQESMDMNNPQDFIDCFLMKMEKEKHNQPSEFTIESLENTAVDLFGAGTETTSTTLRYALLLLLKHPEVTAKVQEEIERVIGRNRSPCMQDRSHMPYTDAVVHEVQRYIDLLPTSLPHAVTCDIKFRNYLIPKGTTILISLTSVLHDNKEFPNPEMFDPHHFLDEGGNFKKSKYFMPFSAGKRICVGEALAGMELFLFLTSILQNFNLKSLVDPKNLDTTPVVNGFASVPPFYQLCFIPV
CYP2C9 inhib = blocks human cytochrome P450 2C9; P11712; CYP2C9 Supersomes, luciferin-H conversion, luminescence; inhibition, % at 5 µM; hit rate 20% among 96,000; AID 777;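 active = blocking of liver enzyme CYP2C9 beyond about 50% at 5 µM, limit read from the data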
CYP2C19 act = activators of human cytochrome P450 2C19. P33261. recombinant CYP2C19, luciferin-H EGE luminescence; stronger effect = higher value; 0 = fully inhibited enzyme, 1 = untreated enzyme. activation factor at 5 µM. 96,000 tested, under 10 active;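 active = activation factor of at least 2 at 5 µM in the primary screen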
Of the large screens only hits and unclear results are named; the others gave an inactive call.

Cc1sc2ncnc(SCC(=O)NCC(C)C)c2c1C	CYP2C9 inhib 61
COC(=O)Sc1nc(N2CCOCC2)c2c(c1C#N)CC(C)(C)OC2	CYP2C19 inhib 62, CYP2C9 inhib 83
CCOc1ccc(S(=O)(=O)N2CCCCCC2)cc1	CYP2C19 inhib 92
Cc1noc(C)c1COc1cccc(C(=O)NCc2ccccc2Cl)c1	CYP2C19 inhib 58.1, CYP2C9 inhib 53.2
CCCCSc1nnc(-c2cc3c(C(F)(F)F)nn(C)c3s2)n1C	CYP2C9 act 2
FC(F)(F)c1cc(CCN2C(=S)NC[C@@H]2CC2CCCCC2)cc(C(F)(F)F)c1	none (no result: CYP2C19 inhib, CYP2C9 act, CYP2C9 inhib, CYP2C19 act)
COc1ccccc1CN(CC(=O)NCc1ccc2c(c1)OCO2)C(=O)c1ccc2c(c1)OCCO2	none (no result: CYP2C19 inhib, CYP2C9 act, CYP2C9 inhib, CYP2C19 act)
CC(=O)c1ccc(S(=O)c2ccccc2)cc1 (stereo not given)	none
COc1ccc(OC)c(S(=O)(=O)N(C)CC(=O)Nc2ccccc2OC)c1	CYP2C19 inhib 76.9
Cn1c(SCC#N)nnc1-c1cnccn1	none (no result: CYP2C19 inhib, CYP2C9 act, CYP2C9 inhib, CYP2C19 act)
O=S(=O)(c1ccccc1)c1nc(Nc2ccccc2N2CCOCC2)sc1Cl	CYP2C19 inhib 74, Cav3 T inh -5.3, CYP2C9 inhib 88
COc1ccc(S(=O)(=O)NN=C2CCCC2)cc1	none
Cc1csc2ncc(C(=O)N3CCCc4ccccc43)c(=O)n12	none
CCCc1nc(SCC(=O)N2CCC(Cc3ccccc3)CC2)c2c(=O)n(C)c(=O)n(C)c2n1	CYP2C19 inhib 66, CYP2C9 inhib 95
O=C(NCC1COc2ccccc2O1)C1CCCN(S(=O)(=O)c2cccc3cccnc23)C1 (stereo not given)	CYP2C19 inhib 75
O=S(=O)(c1ccccc1F)N1CCN(Cc2nc3ccccc3[nH]2)CC1	CYP2C19 inhib 55.0
CCNc1nc(NC(C)C)nc(N(C#N)Cc2ccccc2)n1	none (no result: Cav3 T inh)
Cc1nc2sc3c(c2c(=O)[nH]1)CCC3	none
O=C(Nc1ccc(N2CCOCC2)c(Cl)c1)c1ccco1	none
COCCn1cnnc1SCC(=O)c1ccc(S(=O)(=O)N2CCCC2)cc1	CYP2C19 inhib 57
Cc1ccc(C(=O)Nc2nc3ccccc3s2)s1	CYP2C9 inhib 61 (no result: Cav3 T inh)
O=C(CSc1nnc2sc3ccccc3n12)NCc1ccco1	CYP2C9 act 2.9
O=C(CSc1nc2ccccc2o1)c1ccc2c(c1)OCCO2	none
O=C(CC(=O)N/N=C\c1c(Cl)cccc1Cl)NCc1ccccc1	CYP2C19 inhib 86
O=C(NCc1ccco1)C1CCN(c2nc3ccccc3n2Cc2ccccc2F)CC1	Cav3 T inh -7.07
COC(=O)c1[nH]c2ccccc2c1NS(=O)(=O)c1ccc(F)c(C)c1	CYP2C19 inhib 93
N#C/C(=C(/O)CSc1ccccc1C(=O)O)c1nc2ccccc2s1	none
CCOc1ccccc1C(=O)n1nc2nc(C)cc(C)c2c1N	none
COc1ccc(-c2noc(-c3ccccc3F)n2)cc1	CYP2C9 inhib 59.0 (no result: Cav3 T inh)
Cc1ccc(SCc2noc(C(=O)NCC3CCCO3)c2C(=O)O)cc1C (stereo not given)	none
CN(C)CCCOc1nc2c(c(=O)n(C)c(=O)n2C)n1C	none (no result: CYP2C19 inhib, CYP2C9 act, CYP2C9 inhib, CYP2C19 act)
CCN(CC)c1ncnc2sc(C(=O)N3CCN(c4ccccc4)CC3)c(C)c12	CYP2C9 inhib 62
Cn1c(=O)cc(SCC(=O)Nc2ccccn2)c2ccccc21	CYP2C9 act 2.5
COc1ccccc1N1CCN(Cc2nc(N)nc(Nc3ccc(C)cc3)n2)CC1	none
NC(=O)CSc1nnc(C2CC2)n1-c1ccccc1	none
CCCN(CCC)C(=O)Cn1c(=O)n(CCCCC(=O)NC2CCCC2)c(=O)c2ccccc21	none (no result: Cav3 T inh)
O=C(NNc1nc(-c2ccccc2)cs1)c1ccccc1	CYP2C9 inhib 53 (no result: Cav3 T inh)
O=C(NC(=S)N1CCN(c2c(Cl)cccc2[N+](=O)[O-])CC1)c1cccs1	Cav3 T inh -4.25, CYP2C9 inhib 78.3
Cc1nnc(NC(=O)CSc2nnc(Cc3cccn3C)n2C)s1	none
Cc1ccc(NC(=O)CN(C)S(=O)(=O)c2cccc3nsnc23)cc1	CYP2C9 inhib 77
CN(NC(=O)Nc1ccc(Cl)cc1)c1ncc(C(F)(F)F)cc1Cl	none (no result: CYP2C19 inhib, CYP2C9 act, CYP2C9 inhib, CYP2C19 act)
O=c1c2ccccc2[nH]c(=S)n1Cc1cccnc1	CYP2C19 inhib 82
C/C(N)=C(/C#N)C(=O)CSc1nnc(-c2ccccc2Br)o1	CYP2C19 inhib 96
CCn1c(SCCC#N)nnc1-c1ccncc1	none
O=S(=O)(Nc1nc2ccccc2s1)c1ccc(Br)s1	CYP2C19 inhib 81, CYP2C9 inhib 96
Cc1ccccc1NC(=O)NCCc1nc2ccccc2[nH]1	CYP2C19 inhib 60
COc1ccc(N(C(=O)c2ccco2)S(=O)(=O)c2ccc(F)cc2)cc1	none (no result: CYP2C19 inhib, CYP2C9 act, CYP2C9 inhib, CYP2C19 act)
CC(=O)Nc1sc2c(c1C(c1ccc(Cl)cc1)N1CCOCC1)CCCC2 (stereo not given)	none (no result: Cav3 T inh)
CCOC(=O)C1=C(C)N(CCCC(=O)O)C(=O)NC1c1ccc([N+](=O)[O-])cc1 (stereo not given)	none (no result: CYP2C19 inhib, CYP2C9 act, CYP2C9 inhib, CYP2C19 act)
COc1cc(C)c(S(=O)(=O)Nc2ccc(CC(=O)O)cc2)cc1C	none (no result: CYP2C19 inhib, CYP2C9 act, CYP2C9 inhib, CYP2C19 act)
COc1cccc(/C=N/n2c(N)c(S(=O)(=O)c3cccs3)c3nc4ccccc4nc32)c1	none
CC(C)(C)c1ccc(C(=O)CCCSC2=C(C#N)C(c3ccco3)C3=C(CCCC3=O)N2)cc1 (stereo not given)	Cav3 T inh -4.3, CYP2C9 inhib 67
COc1ccc(N2C(=O)CN=C2Nc2nc(C)cc(C)n2)cc1OC	none
CC(C)(C)C(=O)Nc1ccc(C(=O)Nc2cccnc2)cc1	none
O=C(CN1C(=O)c2ccccc2C1=O)Nc1sc2c(c1C(=O)NCC1CCCO1)CCC2 (stereo not given)	none
C=CCc1ccc(OCCCOc2ccc(C)c(C)c2)c(OC)c1	none
COc1ccc2c(CN(C)c3ccccc3)cc(=O)oc2c1	CYP2C19 inhib 96.6
Cc1cccc2cc(CN(Cc3ccc(F)cc3)C(=O)N3CCOCC3)c(=O)[nH]c12	none (no result: CYP2C19 inhib, CYP2C9 act, CYP2C9 inhib, CYP2C19 act)
COc1ccc(-c2nnc(SCC(=O)N(Cc3ccccc3)C(C)(C)C)o2)cc1OC	Cav3 T inh -7.1
CCN(Cc1ccccc1)C(c1cccc(C#N)c1)c1nnnn1C(C)(C)C (stereo not given)	CYP2C19 inhib 72, CYP2C9 inhib 91
Cc1ccc(CC2S/C(=C(/C#N)C(=O)NCc3ccco3)N(c3ccccc3)C2=O)cc1 (stereo not given)	none
Nc1ccc2c(c1)COc1ccccc1O2	CYP2C19 inhib 69.4
O=C(c1ccc(CSc2nc3ccncc3[nH]2)cc1)N1CCN(c2cccc(Cl)c2)CC1	none (no result: CYP2C19 inhib, CYP2C9 act, CYP2C9 inhib, CYP2C19 act)
O=C(Cn1ncc2c1-c1ccccc1OC2)N1CCN(c2ccccn2)CC1	none
CCCCN(C)CCNC(=O)Cn1ncc2c(=O)oc3ccc(C)cc3c21	none
